Values joined by “and” are separate entries in the source; they are usually repeats but may differ in a detail not shown here. Identical values can stand only once. Inconclusive results are not listed. Active and inactive are the calls of the source. The call rests on the fitted dose curve; in most records, active means well fitted curve in the direction sought with a large enough effect; inconclusive means small, poorly fitted or top-dose-only effect, or another doubt; inactive means no such curve, though single readings can be large; an effect the other way counts as inactive or inconclusive.
Tests used:
[1] = qHTS Assay for Identifying Gametocytocidal Compounds (AID 743244); further: potency means the concentration at half of the fitted maximal effect;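 on max response: on the % scale 0 is the no-effect control and ±100 the full control effect; actives lower the fluorescent signal which means gametocytes are killed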; conditions: P. falciparum 3D7 stage III-V gametocytes, alamarBlue, 72 h; max response: active compounds read low
Method in brief: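 Compounds are pinned into medium, gametocytes (stage III–V, 3D7, 20,000 cells/well) added, and plates held 72 h at 37 °C in 5% CO2. AlamarBlue follows for 24 h before fluorescence reading.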

[2] = molecular target: Arylsulfatase A (Homo sapiens) (UniProt P15289); test: qHTS screen for enhancers of Arylsulfatase A (ASA1): LOPAC Validation Assay (AID 720538); conditions: outcome: dose series up to 57.5 µM
Chain of Arylsulfatase A (Homo sapiens) (P15289 whole entry, looked up): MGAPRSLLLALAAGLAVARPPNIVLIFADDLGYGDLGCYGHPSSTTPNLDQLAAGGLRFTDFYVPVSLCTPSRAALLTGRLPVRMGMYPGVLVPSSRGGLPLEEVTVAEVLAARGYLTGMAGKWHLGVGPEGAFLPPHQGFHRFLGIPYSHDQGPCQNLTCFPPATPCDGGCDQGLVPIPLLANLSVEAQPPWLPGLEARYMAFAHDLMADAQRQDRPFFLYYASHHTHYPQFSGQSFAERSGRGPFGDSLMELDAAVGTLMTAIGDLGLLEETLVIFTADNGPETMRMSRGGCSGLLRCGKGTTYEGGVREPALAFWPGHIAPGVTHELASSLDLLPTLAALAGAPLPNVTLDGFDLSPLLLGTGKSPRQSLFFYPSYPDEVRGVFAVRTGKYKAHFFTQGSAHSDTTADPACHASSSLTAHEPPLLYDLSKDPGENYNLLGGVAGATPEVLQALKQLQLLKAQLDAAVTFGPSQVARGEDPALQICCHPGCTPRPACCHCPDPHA
Method in brief: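 Enhancer assay in patient-derived MLD fibroblasts carrying ASA-I179S: 48 h compound exposure at 37 C, then 14 h room-temperature pNCS turnover (0.5 mM final) in lysis buffer. Read by fluorescence at 525/598 nm after NaOH stop.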

[3] = qHTS for compounds that reverse cellular toxicity of Amyloid beta (A-beta) peptide in yeast: LOPAC Validation Assay (AID 720559);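 further: plate controls were DMSO for no effect and equimolar ferric chloride plus clioquinol rescue for full effect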
Method in brief: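 Rescue of A-beta toxicity was scored as yeast growth by 600 nm absorbance after 48 hr at 30 C with compound. Normalization used DMSO (negative) and equimolar ferric chloride plus clioquinol (positive).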

[4] = qHTS for Activators of Parkin Expression: LOPAC Validation Assay (NLuc Reporter) (AID 720572)
Method in brief: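 Compound effects on Parkin promoter activity were measured as NanoLuc luminescence after 24 h at 37 C. The neuronal reporter line also carried FLuc, which was read first. LOPAC compounds were tested at 7 concentrations, with normalization to DMSO (0%) and positive control (100%).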

[5] = molecular target: T1, Hexokinase-4 (Homo sapiens) + Glucokinase regulatory protein (Homo sapiens) (UniProt P35557+Q14397); test: qHTS assay for inhibitors of recombinant human GCK-GKRP interaction: Diaphorase-coupled assay (AID 743205)
T1 sequence (P35557 whole entry, looked up): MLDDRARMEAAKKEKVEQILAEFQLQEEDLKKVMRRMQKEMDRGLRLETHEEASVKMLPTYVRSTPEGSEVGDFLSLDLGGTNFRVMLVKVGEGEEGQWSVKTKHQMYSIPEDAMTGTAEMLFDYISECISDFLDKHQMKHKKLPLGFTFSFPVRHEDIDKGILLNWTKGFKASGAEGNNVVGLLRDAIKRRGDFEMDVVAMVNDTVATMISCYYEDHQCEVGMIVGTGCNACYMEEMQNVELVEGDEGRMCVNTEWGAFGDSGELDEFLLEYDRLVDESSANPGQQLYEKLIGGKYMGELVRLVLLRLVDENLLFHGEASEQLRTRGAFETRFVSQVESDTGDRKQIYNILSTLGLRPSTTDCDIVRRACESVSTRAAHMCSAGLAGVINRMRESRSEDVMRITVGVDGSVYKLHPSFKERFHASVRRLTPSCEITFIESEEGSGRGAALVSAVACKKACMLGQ
T1 sequence (Q14397 whole entry, looked up): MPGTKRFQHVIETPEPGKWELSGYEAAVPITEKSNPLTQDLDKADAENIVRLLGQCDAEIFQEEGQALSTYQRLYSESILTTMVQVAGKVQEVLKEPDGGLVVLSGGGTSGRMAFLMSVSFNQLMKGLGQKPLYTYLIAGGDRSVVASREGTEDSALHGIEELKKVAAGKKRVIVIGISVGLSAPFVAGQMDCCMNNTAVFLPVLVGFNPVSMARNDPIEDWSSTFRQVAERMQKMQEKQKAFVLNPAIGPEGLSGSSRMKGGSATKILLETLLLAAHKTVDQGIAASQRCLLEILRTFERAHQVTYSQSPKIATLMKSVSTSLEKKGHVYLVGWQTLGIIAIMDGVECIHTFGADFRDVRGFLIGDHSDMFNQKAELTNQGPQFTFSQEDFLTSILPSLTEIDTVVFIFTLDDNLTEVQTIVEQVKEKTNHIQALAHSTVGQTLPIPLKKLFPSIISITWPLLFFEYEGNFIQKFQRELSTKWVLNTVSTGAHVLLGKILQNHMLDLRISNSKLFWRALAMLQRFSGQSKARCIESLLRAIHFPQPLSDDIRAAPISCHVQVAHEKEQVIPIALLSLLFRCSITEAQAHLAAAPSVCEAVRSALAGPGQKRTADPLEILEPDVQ
Method in brief: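 A kinetic fluorescence read (Ex 525/Em 590 nm, every minute for 30 minutes) tracked resorufin from a G6PDH-diaphorase coupled GCK reaction. It contained 10 nM GST-GCK, 10 nM FLAG-GKRP, 5 mM glucose, 0.4 mM ATP in Hepes pH 7.6. Normalized to with/without-enzyme DMSO controls.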

[6] = molecular target: T1, Hexokinase-4 (Homo sapiens) + Glucokinase regulatory protein (Homo sapiens); test: qHTS assay for inhibitors of recombinant human GCK-GKRP interaction: ADP-Glo assay (AID 743206);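 further: plate controls were DMSO plus enzyme for no effect and no enzyme for full effect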
Method in brief: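 Pin-transferred compounds meet a 15 nM GST-GCK/15 nM FLAG-GKRP/2 uM S6P mix (dispense concentrations). ATP is then added to 0.4 mM final with 5 mM glucose, and the reaction runs 60 min at room temperature. ADP is quantified luminescently.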

[7] = molecular target: T1, Hexokinase-4 (Homo sapiens) + Glucokinase regulatory protein (Homo sapiens); test: qHTS assay for inhibitors of recombinant human GCK-GKRP interaction: HTRF assay (AID 743207);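 further: 0% = DMSO with GCK present and -100% = DMSO wells lacking GCK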
Method in brief: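 After 60 min equilibration at room temperature with anti-FLAG XL665 and anti-GST antibodies, FRET ratio (665/615 nm, excitation 320 nm) was read. Proteins: GST-GCK and FLAG-GKRP, each 5 nM, plus 2 uM S6P, pH 7.1 buffer; GCK-free wells define minimum signal.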

CC(C)n1nc(-c2cc3cc(O)ccc3[nH]2)c2c(N)ncnc21
inactive: max response [1] -4.02%

O=C(O)c1cc2cc(Cc3cccnc3)ccc2o1
inactive: outcome [2] | outcome [3] | outcome [4] | outcome [5] | outcome [6] | outcome [7] | max response [1] 2.09% and 51.2%

COC(=O)[C@H]1[C@H]2C[C@H]3c4[nH]c5ccccc5c4CCN3C[C@H]2CC[C@@H]1O
inactive: outcome [2] | outcome [3] | outcome [4] | outcome [5] | outcome [6] | outcome [7] | max response [1] 13.2% and 17.2%

Cc1c(C)n(Cc2ccccc2)c2ccc(C(=O)OCCN(C)C)cc12
inactive: max response [1] 28.3%

Nc1ccc(C(=O)Nc2ccccc2N)cc1
inactive: max response [1] 0.176%

Nc1cc(Cl)c(NC2=NCCN2)c(Cl)c1
inactive: outcome [2] | outcome [3] | outcome [4] | outcome [5] | outcome [6] | outcome [7] | max response [1] -0.108% and 36.5%

C[N+]1(CCCCC[N+]2(C)CCCC2)CCCC1
inactive: outcome [2] | outcome [3] | outcome [4] | outcome [5] | outcome [6] | outcome [7] | max response [1] 12.3% and 19.3%

C/C=C/c1ccc(OC)cc1
inactive: max response [1] 16%

C/C=C(/C(=C/C)c1ccc(O)cc1)c1ccc(O)cc1
inactive: max response [1] -1.19%

NC(CO)(CO)CO
inactive: max response [1] 0.227%

CCCCN1CCCC1C(=O)Nc1c(C)cc(C)cc1C (configuration not stated)
inactive: max response [1] -5.69%

C=C1C[C@H]2[C@@H]3C=C(C)C4=CC(=O)CC[C@]4(C)[C@H]3CC[C@]2(C)[C@@]1(OC(C)=O)C(C)=O
inactive: max response [1] 18%

Cc1c(F)c(N2CCNC(C)C2)cc2c1c(=O)c(C(=O)O)cn2C1CC1 (configuration not stated)
inactive: max response [1] -1.28%

C[C@]12C=CC(=O)C=C1CC[C@@H]1[C@@H]2[C@@H](O)C[C@@]2(C)[C@H]1CC[C@]2(O)C(=O)CO
inactive: max response [1] 0.844%

O=C(OCC(O)CO)c1ccccc1Nc1ccnc2cc(Cl)ccc12 (configuration not stated)
inactive: max response [1] 7.94%

CC(C)(C)NC(=O)[C@@H]1CN(Cc2cccnc2)CCN1C[C@@H](O)C[C@@H](Cc1ccccc1)C(=O)N[C@H]1c2ccccc2C[C@H]1O
inactive: max response [1] 5.54%

CC[C@H](C)C(=O)O[C@H]1CCC=C2C=C[C@H](C)[C@H](CC[C@@H]3C[C@@H](O)CC(=O)O3)[C@H]21
inactive: outcome [2] | outcome [3] | outcome [5] | outcome [6] | outcome [7] | max response [1] 15.8% and 37.7%

N[C@H](CO)C(=O)O
inactive: outcome [2] | outcome [3] | outcome [4] | outcome [5] | outcome [6] | outcome [7] | max response [1] 0.963% and 16.2%

O=C(O)CNC(=O)c1ccccc1
inactive: max response [1] 1.04%

C[n+]1c2cc(N)ccc2cc2ccc(N)cc21 (tested in a mixture with another compound)
active: Potency [1] 7.94 µM

C[C@@H]1C(=O)NC2=Nc3cccc(Cl)c3CN21
inactive: outcome [2] | outcome [3] | outcome [4] | outcome [5] | outcome [6] | outcome [7] | max response [1] -15.6% and 9.95%

CCCn1c(=O)[nH]c(=O)c2[nH]cnc21
inactive: outcome [2] inactive; inhibitor; fitted 0.151 uM | outcome [5] | outcome [6] | outcome [7] | max response [1] 20.2% and 5.21%

C1CCc2nnnn2CC1
inactive: outcome [3] | outcome [4] | outcome [5] | outcome [6] | outcome [7] | max response [1] -4.71%

N[C@@H](Cc1cnc[nH]1)C(=O)O
inactive: outcome [2] | outcome [3] | outcome [4] | outcome [5] | outcome [6] | outcome [7] | max response [1] 4.12% and 12.1%

CCC(C(=O)OCCN(CC)CC)c1ccccc1 (configuration not stated)
inactive: max response [1] -1.81%

CC(=O)CC(c1ccc([N+](=O)[O-])cc1)c1c(O)c2ccccc2oc1=O (configuration not stated)
inactive: max response [1] 29.4%

CN(C)CCCOc1nn(Cc2ccccc2)c2ccccc12
inactive: max response [1] 10.4%

CC(=O)O[C@H]1C[C@@H]2CC[C@@H]3[C@H](CC[C@@]4(C)[C@H]3C[C@H]([N+]3(C)CCCCC3)[C@@H]4OC(C)=O)[C@@]2(C)C[C@@H]1[N+]1(C)CCCCC1
inactive: outcome [3] | outcome [4] | outcome [5] | outcome [6] | outcome [7] | max response [1] -9.72% and 10.5%

O=c1[nH]c(=O)n([C@H]2C[C@H](O)[C@@H](CO)O2)cc1C(F)(F)F
inactive: max response [1] 15%

CC(CCc1ccccc1)NCC(O)c1ccc(O)c(C(N)=O)c1 (configuration not stated)
inactive: outcome [2] | outcome [3] | outcome [4] | outcome [5] | outcome [6] | outcome [7] | max response [1] 16.8%

Oc1c(I)cc(I)c2cccnc12
active: Potency [1] 8.91 µM

COc1cc(NS(C)(=O)=O)ccc1Nc1c2ccccc2nc2ccccc12
inactive: outcome [2] | outcome [3] | outcome [4] | outcome [5] | outcome [6] | outcome [7]
active: Potency [1] 6.31 µM

CCCC1O[C@@H]2C[C@H]3[C@@H]4CCC5=CC(=O)C=C[C@]5(C)[C@H]4[C@@H](O)C[C@]3(C)[C@]2(C(=O)CO)O1 (some centres not stated)
inactive: outcome [2] | outcome [3] | outcome [4] | outcome [5] | outcome [6] | outcome [7] | max response [1] -5.95% and 18.2%
